Screening results: PubChem BioAssay, National Center for Advancing Translational Sciences (NCATS)
The entries come from a sample that favours hits as a whole.
ALOX12 inh: ALOX12 (human) lipoxygenase inhibition; P18054; purified 12hLO, xylenol orange hydroperoxide absorbance; Potency, µM (highest dose often 108 µM), most hits filed as inhibitors; actives 1.1% (n = 580,000)
Target sequence (P18054 whole entry, looked up): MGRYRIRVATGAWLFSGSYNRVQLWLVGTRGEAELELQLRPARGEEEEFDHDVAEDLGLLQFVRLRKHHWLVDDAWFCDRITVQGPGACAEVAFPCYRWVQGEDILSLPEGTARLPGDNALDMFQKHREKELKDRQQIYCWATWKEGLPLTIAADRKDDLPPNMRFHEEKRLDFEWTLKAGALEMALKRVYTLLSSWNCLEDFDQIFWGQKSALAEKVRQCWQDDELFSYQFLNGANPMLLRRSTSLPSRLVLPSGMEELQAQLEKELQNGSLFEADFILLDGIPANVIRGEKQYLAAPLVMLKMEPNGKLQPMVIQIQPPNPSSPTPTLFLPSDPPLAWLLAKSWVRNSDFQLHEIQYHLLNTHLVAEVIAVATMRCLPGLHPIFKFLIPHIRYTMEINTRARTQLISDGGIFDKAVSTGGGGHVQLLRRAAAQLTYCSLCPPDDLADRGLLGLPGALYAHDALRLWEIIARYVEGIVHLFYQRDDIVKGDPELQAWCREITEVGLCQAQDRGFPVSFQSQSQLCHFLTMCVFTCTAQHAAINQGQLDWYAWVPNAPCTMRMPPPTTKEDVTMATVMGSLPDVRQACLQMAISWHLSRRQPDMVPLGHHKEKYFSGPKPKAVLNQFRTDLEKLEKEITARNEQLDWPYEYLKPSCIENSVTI
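Purified human 12hLO (150 nM final) in 25 mM Hepes, 0.01% Triton X-100, pH 7.0 was preincubated 15 min at room temperature with compound. Then 40 uM arachidonic acid was added, 30 min. Hydroperoxide was read by Fe-XO absorbance ratio 573/405 nm.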
HT1080-NT tox: kills 2HG-producing HT-1080-NT fibrosarcoma cells; AID 686970; Potency, µM (highest dose often 46.1 µM), most hits filed as cytotoxic; actives 1.6% (n = 360,000); HT-1080-NT fibrosarcoma viability, CellTiter-Glo ATP luminescence, 48 h;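 further: NT is the 2HG producing partner of a matched IDH1 knockdown line; nearly all actives have a fitted effect of over 55% in size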
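Compounds were tested in concentration-response format on HT-1080-NT cells for 48 hours at 37 degrees C. Cell viability came from CellTiter-Glo luminescence; curves were classified by r2, response magnitude and activity.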
DT40 TDP1 no CPT: qHTS for Inhibitors of human tyrosyl-DNA phosphodiesterase 1 (TDP1): qHTS in cells in absence of CPT; DT40 Tdp1-/- hTDP1 cells, no CPT, ATP luminescence, 48 h; Potency, µM (highest dose often 46.2 µM), most hits filed as inhibitors; actives 15% (n = 420,000); AID 686978, 2013; further: nearly all actives have a fitted effect of over 55% in size
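Chicken DT40 Tdp1-/- cells complemented with human TDP1, screened without camptothecin (DMSO vehicle only), 400 cells/well. Compounds pin-transferred, cells incubated at 37 °C for at least 48 hr. Growth read as ATP-dependent luminescence (CellTiter-Glo, 30 min at RT).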
IL1B secr inh: inhibitors of inflammasome signaling (IL-1 beta secretion); THP-1 LPS/ATP IL-1B secretion, AlphaLISA, 16 h; active compounds read low; activity change, % at 57.5 µM; actives 4.7% (n = 360,000); in the data active means activity change below about -50%; inconclusive means mostly about -30% to -49%
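Secreted IL-1B measured by AlphaLISA bead assay after 16 h compound exposure of THP-1 cells; compounds (final up to 57.5 uM) added 1 h before LPS (250 ng/mL) and ATP (1.25 mM) stimulation; lower signal means less secretion.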
DT40 TDP1 CPT: growth inhibition of DT40 Tdp1-/-;hTDP1 cells with camptothecin (screen for TDP1 inhibitors); chicken DT40 Tdp1-/-;hTDP1 cells + 20 nM CPT, ATP luminescence, 48 h; Potency, µM (series often up to 46.2 µM), most hits filed as inhibitors; actives 12% (n = 420,000); further: nearly all actives have a fitted effect of over 55% in size
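Chicken DT40 Tdp1-/- cells stably complemented with human TDP1 were seeded at 400 cells/well in medium containing 20 nM camptothecin, exposed to pin-transferred compounds, and grown at 37 °C for at least 48 hr. Viability was read as ATP luminescence.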
HT1080 IDH1KD tx: kills HT-1080 cells with IDH1 knockdown; AID 686971; HT-1080 IDH1 knockdown viability, ATP luminescence, 48 h; Potency, µM (doses to about 46.1 µM), most hits filed as cytotoxic; actives 2% (n = 360,000)
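HT-1080-IDH1KD cells (IDH1 knocked down), 750/well in RPMI with 5% FBS, treated with compound 48 h at 37 degrees C. Viability by CellTiter-Glo luminescence, normalised to DMSO and no-cell wells; concentration-response curves classed.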
Hits are given with their value; [ ] = remark or other dose. Unless noted, the call rests on the fitted dose curve; in most records, active means well fitted curve in the direction sought with a large enough effect; inconclusive means small, poorly fitted or top-dose-only effect, or another doubt; inactive means no such curve, though single readings can be large; an effect the other way counts as inactive or inconclusive.

`Cc1ccc(-c2csc(=Nc3ccc(F)cc3)n2Cc2ccc3c(c2)OCO3)cc1C` gave ALOX12 inh inconclusive, DT40 TDP1 no CPT 14.6µM and DT40 TDP1 CPT 18.4µM.
For O=C1CCN(S(=O)(=O)c2ccccc2)CCCN(C(=O)C2(c3ccccc3)CC2)CCN1 the results were ALOX12 inh inactive.
`COc1cc(C=O)ccc1OCC(=O)Nc1cccc(S(=O)(=O)N(C)c2ccccc2)c1` gave ALOX12 inh inactive, HT1080-NT tox inactive, DT40 TDP1 no CPT 11.6µM, IL1B secr inh inactive, DT40 TDP1 CPT inconclusive and HT1080 IDH1KD tx inactive.
COc1cc(C(=O)Nc2nc(-c3cccs3)cs2)cc(OC)c1OC was read as ALOX12 inh inactive, HT1080-NT tox inconclusive, DT40 TDP1 no CPT 13µM, IL1B secr inh -77.5, DT40 TDP1 CPT 23.1µM and HT1080 IDH1KD tx inactive.
Screening CCc1ccc(N2CSC3=C(C#N)C(c4cccs4)CC(=O)N3C2)cc1 (stereo unspecified) returned HT1080-NT tox inactive, DT40 TDP1 no CPT 16.4µM, IL1B secr inh inactive, DT40 TDP1 CPT inconclusive and HT1080 IDH1KD tx inactive.
`O=C(O)c1cccc(Nc2ccc([N+](=O)[O-])cn2)c1` gave ALOX12 inh inconclusive, HT1080-NT tox inactive, DT40 TDP1 no CPT inactive, IL1B secr inh inactive, DT40 TDP1 CPT inactive and HT1080 IDH1KD tx inactive.
Screening Cc1cc(C)c2cc(CN(CCN(C)C)C(=O)Nc3ccccc3Cl)c(=O)[nH]c2c1 returned ALOX12 inh inactive, HT1080-NT tox inactive, DT40 TDP1 no CPT 15µM, IL1B secr inh inactive, DT40 TDP1 CPT inconclusive and HT1080 IDH1KD tx inactive.
`O=C(Cc1ccccc1)Nc1nc(-c2cccs2)cs1` gave ALOX12 inh inactive, HT1080-NT tox inactive, DT40 TDP1 no CPT inactive, IL1B secr inh inactive, DT40 TDP1 CPT inconclusive and HT1080 IDH1KD tx inconclusive.
C[C@H](CO)N1C[C@H](C)[C@@H](CN(C)Cc2ccc(-c3ccccc3)cc2)Oc2c(NC(=O)Cc3ccccc3)cccc2C1=O was read as HT1080-NT tox inactive, DT40 TDP1 no CPT 23.1µM, IL1B secr inh inactive, DT40 TDP1 CPT inconclusive and HT1080 IDH1KD tx inactive.
CNc1ccc2ncc(-c3ccc(OC)c(OC)c3)n2n1 was read as ALOX12 inh inactive, HT1080-NT tox 18.4µM, DT40 TDP1 no CPT 2.06µM, IL1B secr inh -66.4, DT40 TDP1 CPT 2.59µM and HT1080 IDH1KD tx inconclusive.
Screening CCCN(C(=O)c1cc2c(Cl)nc3ccccc3c2s1)c1cccc(C)c1 returned ALOX12 inh inactive, DT40 TDP1 no CPT 26µM and DT40 TDP1 CPT 21µM.
Screening COc1cc(OC)cc(C(=O)Nn2cc(C(=O)Nc3ccccc3F)c3ccccc3c2=O)c1 returned ALOX12 inh inactive, HT1080-NT tox inactive, DT40 TDP1 no CPT inconclusive, IL1B secr inh inactive, DT40 TDP1 CPT 23µM and HT1080 IDH1KD tx inactive.
CCC(C)[C@@H](NC(=O)OC(C)(C)C)c1nnc(S(=O)(=O)Cc2cccc(C)c2)o1 (stereo partly specified) was read as ALOX12 inh inactive, HT1080-NT tox 18.4µM, DT40 TDP1 no CPT 4.61µM, IL1B secr inh -116.0, DT40 TDP1 CPT 2.06µM and HT1080 IDH1KD tx inactive[9.24 µM].
`CCCOc1cc(C)c(C(C)C)cc1S(=O)(=O)N1CCCC1` gave ALOX12 inh inactive.
COc1ccc(C(CCN)Cc2ccccc2)cc1 (stereo unspecified) was read as ALOX12 inh inactive, HT1080-NT tox inactive, DT40 TDP1 no CPT 20.6µM, IL1B secr inh -50.9, DT40 TDP1 CPT 29.1µM and HT1080 IDH1KD tx inactive.
For FC(F)(F)c1cccc(NC(=S)NC(c2ccccc2)c2ccccc2)c1 the results were ALOX12 inh 35.5µM, HT1080-NT tox inconclusive, DT40 TDP1 no CPT 5.17µM, IL1B secr inh inactive, DT40 TDP1 CPT 3.66µM and HT1080 IDH1KD tx inconclusive.
`Cc1ccccc1N(C(=O)Cn1nnc(-c2ccc(F)cc2)n1)C(C(=O)NC(C)(C)C)c1ccncc1` (stereo unspecified) gave ALOX12 inh inactive, HT1080-NT tox inactive, DT40 TDP1 no CPT inactive, IL1B secr inh -57, DT40 TDP1 CPT inactive and HT1080 IDH1KD tx inactive.
Clc1cccc(Nc2ncnc3c2nc2n3CCCCC2)c1 was read as ALOX12 inh inactive, DT40 TDP1 no CPT 9.2µM and DT40 TDP1 CPT 8.2µM.
For CC(=O)N1CCc2c(sc3c2c(=O)n(CCc2ccccc2)c(=O)n3CC(=O)Nc2ccc(C)c(F)c2)C1 the results were ALOX12 inh inactive, DT40 TDP1 no CPT inconclusive and DT40 TDP1 CPT 23µM.
`CN(C)/C=C/C1=CC(=O)CC(C)(C)C1` gave ALOX12 inh inactive, HT1080-NT tox inactive, DT40 TDP1 no CPT inactive, IL1B secr inh inconclusive, DT40 TDP1 CPT inactive and HT1080 IDH1KD tx 21µM.
For Cc1cccc(NC(=O)c2ccc(Cl)c(S(=O)(=O)N3CCCC3)c2)n1 the results were ALOX12 inh inactive, HT1080-NT tox inactive, DT40 TDP1 no CPT inconclusive, IL1B secr inh inactive, DT40 TDP1 CPT inactive and HT1080 IDH1KD tx inactive.
`Cc1ccc2c(C)c(CCC(=O)N3CCCCCCC3)c(=O)oc2c1` gave ALOX12 inh inactive.
`COc1ccc(/C=C/C(=O)NNC(=O)c2cc(C)oc2C)cc1` gave ALOX12 inh inactive, HT1080-NT tox inactive, DT40 TDP1 no CPT inactive, IL1B secr inh -58, DT40 TDP1 CPT inactive and HT1080 IDH1KD tx inactive.
COc1cc(CCc2ccccc2)c(C(=O)O)c(O)c1C/C=C(/C)CCC=C(C)C was read as ALOX12 inh inconclusive, HT1080-NT tox inconclusive, DT40 TDP1 no CPT 16.4µM, IL1B secr inh inactive, DT40 TDP1 CPT inconclusive and HT1080 IDH1KD tx inconclusive.
COC(=O)c1ccc2[nH]c3cccc(/C(=C/c4ccccc4)c4ccccc4)c3c2c1 was read as ALOX12 inh inactive, HT1080-NT tox inconclusive, DT40 TDP1 no CPT inconclusive, IL1B secr inh -58.1, DT40 TDP1 CPT inconclusive and HT1080 IDH1KD tx inconclusive.
COc1ccc(C(=O)Nc2ccc(O)c3ccccc23)cc1 was read as ALOX12 inh inconclusive, HT1080-NT tox inactive, DT40 TDP1 no CPT 25.9µM, IL1B secr inh inactive, DT40 TDP1 CPT inconclusive and HT1080 IDH1KD tx inconclusive.
CCn1c(SCC(=O)Nc2ccc(Cl)cn2)nc2ccccc21 was read as ALOX12 inh inactive.
CCC(NC(=O)C1CCCO1)c1ccc(C)cc1 (stereo unspecified) was read as ALOX12 inh inactive.
Screening Cc1ccc(CN2CCC(c3nn(C)c(=O)n3Cc3ccccc3)CC2)o1 returned ALOX12 inh inactive.
`O=C(CCc1ccccc1)NNC(=O)c1cc(Cl)ccc1O` gave ALOX12 inh inconclusive, HT1080-NT tox inactive, DT40 TDP1 no CPT 23µM, IL1B secr inh inactive, DT40 TDP1 CPT inconclusive and HT1080 IDH1KD tx inconclusive.
